# PubChem BioAssay (NCATS)
# Inconclusive results are not listed. Values without a mark were called inactive. Activity calls are given as the source filed them. Calls follow the shape of the dose curve; as a rule, active = well fitted inhibition curve with a large enough effect; inconclusive = small, poorly fitted or top-dose-only effect; inactive = no such curve, though single readings can be large or run the other way. Bridge positions count the residues as written; N and C are the ends. Square brackets hold non-standard residues; d marks the D form. Side chains are listed from the residue outwards. Peptide text beside a SMILES is read from it. * marks the point of attachment. Phg(4-OMe) = COc1ccc([C@H](N)C(=O)O)cc1; d(aIle) = CC[C@H](C)[C@@H](N)C(=O)O; d(aThr) = C[C@@H](O)[C@@H](N)C(=O)O; NMeF = CN[C@@H](Cc1ccccc1)C(=O)O; Isobutyryl = CC(C)C(=O)*
# Test: Secretion counterscreen for inhibitors of the SERCaMP assay screened against the NCATS CANVASS Library (AID 1347390);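 also: light from luciferase secreted into medium read as a measure of general secretion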
# Conditions: SH-SY5Y constitutive GLuc secretion, luminescence, 20 h; series mostly up to 76.6 µM; activity change, negative = inhibition: at the top concentration
# Text: Natural products and their derivatives continue to be wellsprings of nascent therapeutic potential. However, many laboratories have limited resources for biological evaluation, leaving their previously isolated or synthesized compounds largely or completely untested. To address this issue, the Canvass library of natural products was assembled (https://tripod.nih.gov/canvass), in collaboration with academic and industry researchers, for quantitative high-throughput screening (qHTS) across a diverse set of cell-based and biochemical assays. The pure (>85% purity by liquid chromatography/mass spectrometry [LC/MS]) Canvass library of 346 natural products were submitted by 45 academic laboratories and companies around the world. We collected pure natural products to circumvent deconvolution and structure elucidation due to time and resource limitations. The library was formatted into 1536-well plates and evaluated in 50 qHTS (in an 11-pnt concentration series) bioassays with broad scope of disease-relevant mechanisms. The resulting data set from 50 different assays was then systematically analyzed to identify overall trends and specific natural products with interesting biological activities. Reported herein are the results of each individual qHTS and their corresponding assay protocol. Compounds that interfere with the secretory pathway can show activity in the SERCaMP assay. This type of false positive is identified using a constitutively secreted GLuc reporter. National Center for Advancing Translational Sciences (NCAwsTS), Rockville, MD National Institute of Health (NIH), Bethesda, Maryland
# SERCaMP secretion assay protocol: 1. In a white-solid bottom 1536-well tissue culture plate (Corning 7494), 5 uL of SH-SY5Y-GLuc STOP cells were dispensed using a Multidrop Combi (Thermo Fisher Scientific) at a final concentration of 1000 cells / well. 2. The assay plates were incubated for 4 hours at 37C, 5% CO2, 95% humidity to acclimate and attach. 3. […] of compounds (in DMSO; columns 5-48), and positive control Brefeldin A (1 mM; 1:2 dilution; 16-points; n = 2; column 2, rows 1-32) were pin transferred into the assay plates using the Kalypsis pin tool (Wako USA) equipped with a 1536-well pin heads. This yields a final concentration range of 0.0001 - 4.6 uM for the Brefeldin A and 0.001 - 77 uM for the compounds. 4. The assay plates were incubated for 20 hours at 37C, 5% CO2, 95% humidity. 5. After incubation, 1 uL of (7x) substrate Coelenterazine (diluted 1:200 in Pierce Glow Assay buffer) was dispensed into columns 1 - 48, rows 1 - 32. 6. The plates were centrifuged for 5 seconds at 1000 rpm. 7. Luminescence signal was obtained via the ViewLux plate reader (Perkin Elmer) using the clear emission filter and 1x binning, 5 seconds exposure settings.
# % is scaled to controls: 0 for no effect and ±100 for the full control effect; potency is read from the fitted curve at half-maximal effect.
SMILES,"activity change, negative = inhibition [%]",Potency
O=c1cc(-c2ccc(O)c(O)c2)oc2cc(O[C@@H]3O[C@H](CO)[C@@H](O)[C@H](O)[C@H]3O)cc(O)c12,3.5,
CN1CC[C@]23c4ccccc4N[C@H]1[C@]21CCN(C)[C@H]3Nc2ccccc21,-4.8,
COc1c(O)cc2c(c1O)C(=O)c1c(coc1C)C2=O,-11.9,
C=C(C)CC[C@H](Cc1c(O)cc(O)c2c1O[C@H](c1ccc(O)cc1)CC2=O)C(=C)C,3.45,
CN1CC[C@]2(c3cccc4c3N[C@H]3N(C)CC[C@@]43[C@]34CCN(C)[C@H]3Nc3ccccc34)c3ccccc3N[C@H]12,,19.3 µM (active)
CC(CCC[C@]1(C)C(=O)C=C[C@@]23C[C@]4(C)O[C@@H](C[C@@H]4[C@H]2O)C31)C(=O)O (stereo not given in full),-5.53,
C/C(=C\[C@H](C)C(=O)C[C@H](O)CC1CC(=O)NC(=O)C1)[C@@H]1OC(=O)CCCC/C=C/[C@@H](O)C[C@@H]1C,,9.65 µM (active)
Oc1ccc(C2Oc3cc(O)c4c(c3[C@@H]2c2cc(O)cc(O)c2)[C@H]2C(c3ccc(O)cc3)c3c(O)cc5c(c3[C@H]2C4c2ccc(O)cc2)[C@H](c2cc(O)cc(O)c2)C(c2ccc(O)cc2)O5)cc1 (stereo not given in full),9.68,
COC(=O)C1=C[C@]23C[C@@H](C)CC[C@@H]2[C@@]2(C)CC[C@@H](C(C)C)[C@@](O)(O3)[C@@H]12,-4.32,
CC(C)[C@@H]1CC(=O)c2coc3c2[C@H]1C[C@@H](C)C3=O,-30,
CC(=O)c1c(C)cc2c(c1O)C(=O)c1c(O)cc(O)cc1C2=O,-16.8,
CC(=O)N[C@H](C)c1nc(/C=C/C=C/C(=O)CC2CC(=O)CC[C@]2(C)O)cs1 (stereo not given in full),-25.5,
[C-]#[N+][C@@]12C(=O)[C@@H]3[C@@H](O[C@@]4(C(=O)N(C)c5cccc1c54)C3(C)C)C(=O)[C@@]2(C)C=C,5.68,
C=CC(C)(C)C(=O)[C@@H](C)[C@@H]1CC[C@@](C)(C=C)O1,-18,
C=C(Cl)[C@](Cl)(CBr)CC[C@@H](Br)C(C)(C)Cl,28.9,
C/C=C(/C)c1c(Cl)c(OC)c(C)c2c1Oc1c(Cl)c(O)c(Cl)c(C)c1C(=O)O2,20.9,
O=Cc1ccc2n1C[C@]1(C[C@H](O)[C@@H](CO)O1)OC2,-19.3,
CC(=O)O[C@H]1c2ccccc2-c2c3c(cc4c2[C@@H]1N(C(C)=O)CC4)OCO3,-8.97,
C/C(=C\[C@H](C)C(=O)/C=C/CC1CC(=O)NC(=O)C1)[C@@H]1OC(=O)/C=C/CC/C=C/C[C@@H](O)[C@@H]1C,,10.8 µM (active)
C[C@]12CCC[C@](C)(C(=O)O)[C@@H]1CC[C@@]1(C)c3cocc3CC[C@H]21,49.5,

SMILES,"activity change, negative = inhibition [%]",Potency
COC(=O)[C@@]1(C)CCC[C@]2(C)c3cc(OC)ccc3CC[C@@H]12,-3.3,
CO[C@H]1/C=C/CCCCC(=O)O[C@@H](/C(C)=C/[C@H](C)C(=O)C[C@H](O)CC2CC(=O)NC(=O)C2)[C@@H](C)C1,,17.2 µM (active)
CC(C)[C@]12CC[C@@]3(C)[C@H](C)CC[C@H](O)[C@@]3(CC1)c1cc3c(cc12)[nH]c1ccccc13,-6.34,
CC[C@@H](c1cc(OC)c(OC)cc1OC)[C@H](C)[C@@H](/C(C)=C/c1cc(OC)c(OC)cc1OC)c1cc(OC)c(OC)cc1OC,,inactive
C[C@H]1CCC2(OC1)O[C@H]1C[C@H]3[C@@H]4CC(=O)[C@]5(O)C[C@H](O)CC[C@@]5(C)[C@H]4CC[C@@]3(C)[C@H]1[C@H]2C (stereo not given in full),17.5,
CC(C)C[C@@H]1c2c(O)c(C=O)c(O)c(C=O)c2O[C@]2(C)C=C[C@@H](C(C)C)C[C@H]12,-11.9,
C/C=C1/CN2C3CC1C1C=CC(=O)N4c5ccccc5[C@@]3(C[C@@H]2C2=C[C@H]3C5CC6N(CC[C@@]67c6ccccc6N(C2=O)[C@@H]37)C/C5=C/C)[C@H]14 (stereo not given in full),,34.3 µM (active)
C=C1CC[C@@H](Br)C(C)(C)[C@]12CC=C(C)C(=O)C2,-10.2,
CC(C)=CCC/C(C)=C/Cc1cc([C@@H]2CC(=O)c3c(cc(O)c(CC=C(C)C)c3O)O2)ccc1O,-18.3,
C/C=C/c1cc2c(c(=O)o1)C(=O)[C@@H](O)[C@H](C)O2,,34.3 µM (active)
CCCc1c2c([nH]c(=O)c1C)C(=O)c1[nH]c(=O)c(C)c(CCC)c1C2=O,61.7,
COc1cc(C2C3=C(Cc4cc5c(cc42)OCO5)C(=O)OC3)cc(OC)c1OC (stereo not given),-4.51,
CO[C@H]1[C@@H](OC(=O)/C(C)=C\[C@@H]2O[C@@H]2[C@H]2O[C@H]2C)[C@H](O)[C@H](OCC23C[C@@H]4[C@H](C)CC[C@H]4C4(C=O)CC2C=C(C(C)C)C34C(=O)O)O[C@@H]1C (stereo not given in full),-4.16,
CC[C@H](C)[C@H]1NC(=O)[C@@H](NC(=O)C(C)C)[C@@H](C)OC(=O)[C@H](COC(=O)CNC(C)=O)NC(=O)[C@@H]([C@@H](C)O)NC(=O)[C@H](Cc2ccccc2)N(C)C(=O)[C@H](c2ccc(OC)cc2)NC1=O (Isobutyryl-T[d(aIle)][Phg(4-OMe)][NMeF][d(aThr)]S([Gly-Ac]); ester 1-C),-33.1,
C[C@@]12CCC[C@@](C)(C(=O)O)[C@H]1C[C@@H](O)[C@@]13C[C@@H](CC[C@@H]21)[C@](C)(O)C3,-7.25,
O[C@H]1C=C2[C@H]3CN(Cc4cc5c(cc43)OCO5)[C@H]2C[C@@H]1O,,38.4 µM (active)
O=Cc1ccc2n1C[C@]1(OC2)O[C@H](CO)[C@@H](O)[C@@H]1O,1.15,
C/C=C1/C2=CCCN3C(=O)O[C@H]([C@H]1O)[C@H]23,0.133,
COC1C(C)OC(OCC23C[C@@H]4[C@H](C)CC[C@H]4C4(C=O)CC2C=C(C(C)C)C34C(=O)O)[C@@H](O)[C@H]1O (stereo not given in full),-13.4,
C=C1CCC2C(C)(C(=O)O)CCC(CC/C(C)=C/C(=O)NC(CCC(N)=O)C(=O)O)[C@@]2(C)C1 (stereo not given in full),-29.8,
